sPLA2-III inh: Blocks human group III sPLA2 activity | QFRET BODIPY PC-A2 liposome hydrolysis, fluorescence | Q9NZ20 | 0.56% of 370,000 active | inhibition, % at 12.2 µM;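 active = inhibition above mean plus 3 SD of compounds lying within the high and low control bounds, cut at about 19% in these data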;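 also: 0% = median of test compound wells and 100% = no enzyme DMSO wells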
ADAM10 inh: inhibitors of human ADAM10; O14672; recombinant ADAM10, EDANS/DABCYL FRET peptide cleavage, 3 h; inhibition, % at 7 µM; 0.62% of 370,000 active;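 active = inhibition above a per-campaign cutoff equal to the mean of compounds falling between control-based bounds plus 3 SD, cut at about 20% in these data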;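 also: 0% = DMSO wells while the 100% control is not disclosed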
PLC-gamma1 inh: blocks human PLC-gamma1 enzyme activity; 0.84% of 370,000 active; inhibition, % at 12.2 µM; purified PLC-gamma1, fluorogenic substrate, fluorescence; P19174; in the data active = inhibition above about 9.5%
ADAM17 inh: ADAM17 inhibition, QFRET primary screen | recombinant ADAM17, EDANS/DABCYL FRET peptide cleavage | inhibition, % at 6.95 µM | 0.83% of 370,000 active;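 active = inhibition above the mean of compounds lying between control limits plus 3 SD, set per campaign, cut at about 8.5% in these data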;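 also: 0% = DMSO-only wells as the low control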
PLCb3 inh: inhibitors of human phospholipase C beta3; 0.18% of 370,000 active; inhibition, % at 12.2 µM; Purified PLC-beta3, fluorogenic substrate, fluorescence; in the data active = inhibition above about 11%;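 also: 0% = median of compound wells on plate and 100% = full blocker control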
proKLK7 act: activators of human kallikrein-7 zymogen; P49862; 0.9% of 370,000 active; AID 652039; activation, % at 7 µM; purified proKLK7, EDANS-DABCYL substrate fluorescence; 100% is mature enzyme control, 0% vehicle;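 active = activation above the mean of all tested compounds plus 3 SD, computed per campaign excluding outliers beyond control limits, cut at about 13% in these data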
Target sequence (P49862 whole entry, looked up): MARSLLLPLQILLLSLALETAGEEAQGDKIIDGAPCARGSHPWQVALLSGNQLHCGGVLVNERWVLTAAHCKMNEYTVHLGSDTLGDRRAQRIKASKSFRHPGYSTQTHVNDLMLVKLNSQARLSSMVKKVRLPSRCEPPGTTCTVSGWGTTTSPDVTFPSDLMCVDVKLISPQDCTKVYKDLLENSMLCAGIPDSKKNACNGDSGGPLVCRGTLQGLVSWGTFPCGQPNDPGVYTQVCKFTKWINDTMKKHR
proKLK7 act conf: proKLK7 activation, confirmation | shares compounds with proKLK7 act | purified proKLK7, EDANS-DABCYL substrate fluorescence; scaled: vehicle 0, mature enzyme 100 | activation, % at 7 µM | 68% of 3,200 active;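 active = activation, as change over the incubation, above the mean of all tested compounds plus 3 SD, cut at about 13% in these data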
EDANS interfere: optically interferes with EDANS-DABCYL signal, flagging KLK7 hits. shares compounds with proKLK7 act. EDANS-DABCYL substrate fluorescence interference, no enzyme, 4 h; solvent 0%, active enzyme control 100%. activation, % at 7 µM. 80% of 3,200 active;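 active = activation above the all-compound mean plus 3 SD, ignoring values outside control-based bounds, cut at about 4.8% in these data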;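 also: value is the 4 h activation minus the activation read at time zero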
EDANS interf: optically interferes with EDANS-DABCYL fluorescence, kallikrein-7 activator counter-screen; shares compounds with proKLK7 act; EDANS-DABCYL peptide fluorescence interference, no enzyme; EC50, µM; 20% of 250 active;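 active = compounds that raise the fluorescence signal in this interference counterscreen, with EC50 at or below 10 µM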;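 also: intact quenched peptide substrate alone read at 355 nm excitation and 520 nm emission; signal is fluorescence gain from T0 to T4 after four hours at room temperature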
* marks the source's active call; other numbers are inactive results; i = inactive; . = no result shown. Rows were chosen to be rich in hits. Some 3.4% of all compounds tested hit in one or more screens of this group.

SMILES	sPLA2-III inh	ADAM10 inh	PLC-gamma1 inh	ADAM17 inh	PLCb3 inh	proKLK7 act	proKLK7 act conf	EDANS interfere	others
COc1cccc(NC(=O)[C@H](C)NC(=O)N2CCn3c2nc2ccccc23)c1	-5	2	1	-5	-4	0	.	.
Cc1[nH]n(-c2ccccc2)c(=O)c1C=Nc1cnc2ccccc2c1	-4	i	-139	-214	-167	46*	21*	22*
O=C(COc1cccc2cccnc12)Nc1ccccc1N1CCOCC1	0	1	1	-5	0	0	.	.
CC[C@]12c3[nH]c4cc(-c5ccco5)ccc4c3CCN1C(=O)[C@@H](CC(=O)NCCCn1ccnc1)C[C@@H]2C(=O)N1CCN(C(=O)C2CC2)CC1	-4	-170	-94	-47	-137	69*	54*	53*
FC(F)(F)Oc1ccc(Cn2ccc3ccc(-c4ccc5ccn(Cc6ccc(OC(F)(F)F)cc6)c5c4)cc32)cc1	-7	-24	-58	-13	-69	-2	.	.
Cc1cccc(C=Nc2ccccc2C(N)=O)c1	2	i	-315	-323	-443	13*	28*	22*	EDANS interf=>69
O=C(N/N=C/c1c(O)ccc2ccccc12)c1cccnc1	7	-9	-40	-2	-64	-7	.	.
COc1ccc(C(=O)NCC2CCCO2)cc1 (stereo not drawn)	-3	4	4	1	2	-1	.	.
O=c1[nH]c2cc([N+](=O)[O-])ccc2c2ccc([N+](=O)[O-])cc12	-8	-5	-3	0	0	-1	.	.
C[C@H]1COc2c(N3CCN(C)CC3)c(F)cc3c(=O)c(C(=O)O)cn1c23	1	i	i	-458	i	172*	55*	56*
CCOC(=O)/C(C#N)=C/c1c(N2CCN(Cc3ccc4c(c3)OCO4)CC2)nc2c(C)cccn2c1=O	4	-9	0	-3	-10	0	.	.
COc1ccccc1CNC(=O)CCN1C(=O)c2ccccc2C1=O	8	2	2	-5	-2	0	.	.
CC(=O)N1CCc2cc3nc(C)cc(C)c3cc21	6	-373	-156	-127	-189	25*	2	3
O=c1[nH]c2cc3c(cc2cc1C(c1nnnn1CC1CCCO1)N1CCCC1)OCO3 (stereo not drawn)	9	i	-147	-380	-212	15*	9	9.4*
Cc1c(C(=O)NCc2cccs2)oc2ccccc12	-3	4	2	-4	1	0	.	.
CCOC(=O)c1c(C)nc2ccc(Cl)cc2c1-c1ccccc1	-3	7	6	2	2	0	.	.
CC1CC(C)CN(C(=O)c2cc3c(=O)n4ccccc4nc3s2)C1 (stereo not drawn)	2	i	-345	-354	i	14*	14*	12*	EDANS interf=>70
CC(C)C[C@@H]1COc2cc(F)ccc2S(=O)(=O)N1	11	-6	3	-7	4	0	.	.
CCOc1ccc(-c2cc(C(=O)N3CCN(C)CC3)c3ccccc3n2)cc1	-3	i	i	i	i	31*	49*	33*	EDANS interf=>70
COc1ccc2cc3cc(C(=O)NCC4CCCO4)oc3nc2c1 (stereo not drawn)	8	i	i	i	i	48*	66*	71*
CC1=C(C#N)C(c2cccnc2)C2=C(CC(C)(C)CC2=O)N1 (stereo not drawn)	9	i	i	-477	i	38*	67*	52*	EDANS interf=>70
O=C(CCc1nc2sc3c(c2c(=O)[nH]1)CCCC3)NCCOc1ccccc1	-3	-24	-19	-4	-26	0	.	.
